LASV entry inh – inhibitors of Lassa virus binding or cell entry | hit rate 1.2% among 300,000 | Lassa virus pseudotype entry inhibition, cell reporter | Potency, µM (titrated, usually from 37.9 µM), usual class: inhibitors; calls by dose curve; tested in HEK293 cells; also: nearly all actives have a fitted effect of over 50% in size
HCMV inh – blocks human cytomegalovirus replication; HFF cells, HCMV-luciferase reporter, 72 h; stronger effect = lower value; activity change, negative = inhibition, % at 57.5 µM; hit rate 4.5% among 410,000; in the data active = activity change below about -60%; inconclusive = no clear call, values can overlap the other calls; inactive = above about -39%
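After 16 h attachment at 37C, HFF cells received test compound and HCMV-luciferase (1 PFU/cell); reporter luminescence read 72 h later, data normalized against buffer-only and known inhibitor Salinomycin.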
HCV inh – HCV inhibition | AID 651820 | hit rate 3.4% among 340,000 | Huh7.5.1 HCVcc-Cre infection, luciferase reporter, 44 h | Potency, µM (series often up to 41.8 µM), most hits filed as inhibitors; active = well fitted inhibition curve with a large enough effect; inconclusive = small, poorly fitted or top-dose-only effect, or another doubt; inactive = no such curve, though single readings can be large or run the other way
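HCVcc-Cre virus at an moi near 0.5 was added right after compound to cells cultured 4 h from seeding (1,000 cells/well). Luciferase activity was determined 44 h later, 15 min after substrate addition at RT.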
Marburg entry inh – Marburg virus entry inhibition; Marburg virus pseudotyped entry inhibition, cell reporter; hit rate 1.8% among 300,000; AID 540276; Potency, µM (highest dose often 37.8 µM), hits mostly inhibitors; calls by dose curve; tested in HEK293 cells
FMDV antiviral – foot and mouth disease virus antiviral activity. FMDV antiviral cell-based qHTS. hit rate 1.2% among 410,000. Potency, µM (top dose mostly 57.9 µM), actives largely listed as inhibitors; calls by dose curve; tested in HEK293T cells; also: read-out not given here; nearly all actives have a fitted effect of over 45% in size
Each line names hits and unclear results; the compound was inactive in the other large screens; ! = a repeat was not active. Rows were chosen to be rich in hits. Some 7.9% of all compounds tested hit in one or more screens of this group.

CCN1CCN(c2cc(C)c3cc(NC(=O)/C=C/c4ccc(OCCC(C)C)cc4)ccc3n2)CC1	HCMV inh -79, FMDV antiviral inconclusive (no result: HCV inh)
Cc1cc(C)c2c(=O)cc(C(=O)Nc3sc4c(c3C(=O)NCc3cccnc3)CCCC4)oc2c1	none (no result: HCV inh)
CCOc1cccc(/C=N/NC(=S)Nc2cc(S(=O)(=O)N3CCOCC3)ccc2N2CCOCC2)c1O	LASV entry inh inconclusive, HCMV inh -79, HCV inh inconclusive, Marburg entry inh inconclusive, FMDV antiviral inconclusive
CCOc1ccccc1C(=O)Nc1nn[nH]n1	LASV entry inh inconclusive, HCMV inh inconclusive, HCV inh 3.16µM
CCCCOc1ccc(CNC(=O)c2cccc(NC(=O)N3CCSc4ncccc43)c2)cc1	FMDV antiviral 22µM (no result: HCV inh, Marburg entry inh)
Cc1nn(C)c(C)c1S(=O)(=O)N(CC(=O)NCCc1ccccc1)c1ccc(C(C)C)cc1	none (no result: HCV inh)
O=C(NCc1ccccc1C(F)(F)F)c1cccc2c1C(=O)c1ccc(N3CCOCC3)cc1S2(=O)=O	none (no result: LASV entry inh, Marburg entry inh)
Cn1nnnc1Sc1ncnc2scc(-c3ccccc3Br)c12	HCMV inh -93.2, FMDV antiviral inconclusive (no result: LASV entry inh, HCV inh, Marburg entry inh)
O=C1CS(=O)(=O)C2(C(=O)N(Cc3ccc(F)cc3)c3ccccc32)N1c1cccc(C(F)(F)F)c1 (centres undefined)	HCMV inh -77 (no result: HCV inh, Marburg entry inh)
COc1ccc(NC(=O)CSc2ccc(-c3ccco3)nn2)cc1	HCMV inh -66, Marburg entry inh inconclusive
OC(COc1ccccc1)CN1CCC(Cc2ccccc2)CC1 (centres undefined)	LASV entry inh inconclusive, Marburg entry inh inconclusive
COc1ccccc1-c1oc2ccccc2c1C#CC(C)(C)O	HCV inh 10µM (no result: LASV entry inh, Marburg entry inh)
CC1CCN(C(=O)c2ccc(NS(=O)(=O)c3ccc4[nH]c(=O)[nH]c4c3)cc2)CC1	HCMV inh -97.9, HCV inh inconclusive
COc1ccc(CCNS(=O)(=O)c2ccc3c(c2)NC(=O)C(C)S3)cc1OC (centres undefined)	HCV inh 25.1µM, Marburg entry inh inconclusive
O=C1CCN(Cc2cccc(C(F)(F)F)c2)CCN1Cc1ccccn1	none (no result: LASV entry inh, HCMV inh, HCV inh, Marburg entry inh)
CCOCCCNCc1cc(Br)ccc1OCc1ccccc1	HCV inh inconclusive, Marburg entry inh inconclusive
S=C(Nc1ccc(Cl)cc1)Nc1cccc2cnccc12	LASV entry inh inconclusive, HCMV inh -97.7, HCV inh inconclusive, Marburg entry inh inconclusive
O=Cc1cn(Cc2cccc([N+](=O)[O-])c2)c2ccccc12	LASV entry inh 0.63µM, HCMV inh inconclusive, Marburg entry inh 0.82µM
CSCCC(NC(=O)c1ccccc1)C(=O)N1CC=C(c2ccccc2)CC1 (centres undefined)	LASV entry inh 11.2µM, HCV inh inconclusive, Marburg entry inh inconclusive
COc1ccc(N2CCC[C@H]2/C=C/C(=O)OC(C)(C)C)cc1	none (no result: LASV entry inh, HCV inh, Marburg entry inh, FMDV antiviral)
O=C1N(Cc2ccc(Br)cc2)c2cccc(Br)c2[C@@]12O[C@H](COc1ccccc1)CC1=CCCC12 (some centres undefined)	none (no result: LASV entry inh, HCMV inh, HCV inh, FMDV antiviral)
CC1CCN(C(=O)Cn2c3ccc(F)cc3c3nc4n(c(=O)c32)CCCS4)CC1	HCV inh inconclusive, FMDV antiviral inconclusive (no result: LASV entry inh, Marburg entry inh)
Cc1ccc(C(OC(=O)c2ccco2)C(=O)NC2CCCC2)cc1 (centres undefined)	Marburg entry inh inconclusive
CS(=O)(=O)Nc1cccc(C2=NN(C(=O)c3ccccc3)C(c3cccs3)C2)c1 (centres undefined)	HCV inh inconclusive (no result: LASV entry inh, Marburg entry inh)
Cc1cc(C)c[n+](CC(=O)c2ccc(NC(=O)c3ccccc3)cc2)c1	none
CC(C)C[C@H]1CNC(=O)C(=O)N1C[C@H]1CCCN1C[C@H](CC(C)C)N1C[C@H](Cc2ccccc2)N(CC2CCCCC2)C(=O)C1=O	none (no result: LASV entry inh, HCV inh, Marburg entry inh)
COc1ccc2c(c1)OC[C@H]1[C@H]2N2C(=O)c3cc(F)ccc3NC(=O)[C@@]2(C)[C@H]1c1ccccc1	HCV inh 11µM (no result: LASV entry inh, Marburg entry inh)
CCOC(=O)c1sc(NC(=O)c2ccc(OC)cc2)nc1C	HCV inh inconclusive
COc1cccc(CNC(=O)c2cc3c(-c4ccccc4F)nn(C)c3s2)c1	LASV entry inh inconclusive, FMDV antiviral inconclusive (no result: HCV inh)
CC(C)(C)C(=O)Nc1ccc2nc(SCC(=O)N3CCc4ccccc43)sc2c1	LASV entry inh inconclusive, Marburg entry inh inconclusive, FMDV antiviral inconclusive (no result: HCV inh)
CCc1nc(SCC(=O)N2CCN(c3ccccc3)CC2)c2oc3ccccc3c2n1	HCV inh 10µM, Marburg entry inh inconclusive, FMDV antiviral inconclusive
CCCSc1ncc(Cl)c(C(=O)Nc2c(C(=O)Nc3ccc(C)cc3)oc3ccccc23)n1	none (no result: HCV inh)
CC(=O)Nc1ccc(/C=C(\C#N)C(N)=O)cc1	Marburg entry inh inconclusive
Cc1cc(C)c(-c2csc(-c3cc4ccccc4oc3=O)n2)cc1C	none (no result: HCV inh)
Nc1ncnc2c1[nH]c(=O)n2C1OC(CO)C(O)C1O (centres undefined)	none (no result: LASV entry inh, HCMV inh, HCV inh, Marburg entry inh)
CC1=C(c2cccc(Cl)c2)S(=O)(=O)NC1=NCc1ccccc1C	none (no result: HCV inh)
CSCCC(NC(=O)c1ccccc1Br)C(=O)N1CCN(C/C=C/c2ccccc2)CC1 (centres undefined)	HCMV inh -82.7, HCV inh inconclusive (no result: LASV entry inh, Marburg entry inh)
COc1ccc(Cc2noc(CN3CCN(C4CCc5ccccc5C4)CC3)n2)cc1OC (centres undefined)	HCV inh inconclusive, Marburg entry inh inconclusive, FMDV antiviral 20µM

Compound activity (PubChem BioAssay)
